Assay [1] has as its target Protein kinase C gamma type (Homo sapiens) (UniProt P05129). Particulars: at 1 µM.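 Further: each value is an averaged percent inhibition of the enzyme.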
Assay [2] has as its target T1, Protein kinase C iota type (Homo sapiens) (UniProt P41743).
T1 sequence (whole entry): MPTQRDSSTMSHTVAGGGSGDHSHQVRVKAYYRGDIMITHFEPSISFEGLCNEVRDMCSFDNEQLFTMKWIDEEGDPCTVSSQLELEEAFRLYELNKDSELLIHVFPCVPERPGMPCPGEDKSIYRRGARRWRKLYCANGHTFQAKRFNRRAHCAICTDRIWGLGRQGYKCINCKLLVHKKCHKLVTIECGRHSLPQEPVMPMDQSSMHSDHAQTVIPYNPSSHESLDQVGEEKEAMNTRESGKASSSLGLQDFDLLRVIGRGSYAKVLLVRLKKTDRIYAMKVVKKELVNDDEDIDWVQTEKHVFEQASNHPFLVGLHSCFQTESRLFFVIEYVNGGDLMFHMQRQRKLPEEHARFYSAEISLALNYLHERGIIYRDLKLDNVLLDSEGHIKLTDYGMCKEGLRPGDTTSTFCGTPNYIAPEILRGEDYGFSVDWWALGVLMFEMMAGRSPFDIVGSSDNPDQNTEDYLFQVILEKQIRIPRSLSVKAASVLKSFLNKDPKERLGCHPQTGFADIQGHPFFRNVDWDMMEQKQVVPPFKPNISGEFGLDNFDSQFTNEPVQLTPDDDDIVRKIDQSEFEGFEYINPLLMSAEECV
Particulars: at 0.1 µM.

The target in assay [3] is T1, Protein kinase C iota type (Homo sapiens). Particulars: at 1 µM.
Assay [4] has as its target Protein kinase C theta type (Homo sapiens) (UniProt Q04759). Particulars: at 0.1 µM.
Assay [5] shares this target. Particulars: at 1 µM.
Assay [6] has as its target Protein kinase C beta type (Homo sapiens) (UniProt P05771). Particulars: at 0.1 µM.
Assay [7] has the same target. Particulars: at 1 µM.
Assay [8] addresses T2, Serine/threonine-protein kinase D1 (Homo sapiens) (UniProt Q15139).
T2 sequence (whole entry): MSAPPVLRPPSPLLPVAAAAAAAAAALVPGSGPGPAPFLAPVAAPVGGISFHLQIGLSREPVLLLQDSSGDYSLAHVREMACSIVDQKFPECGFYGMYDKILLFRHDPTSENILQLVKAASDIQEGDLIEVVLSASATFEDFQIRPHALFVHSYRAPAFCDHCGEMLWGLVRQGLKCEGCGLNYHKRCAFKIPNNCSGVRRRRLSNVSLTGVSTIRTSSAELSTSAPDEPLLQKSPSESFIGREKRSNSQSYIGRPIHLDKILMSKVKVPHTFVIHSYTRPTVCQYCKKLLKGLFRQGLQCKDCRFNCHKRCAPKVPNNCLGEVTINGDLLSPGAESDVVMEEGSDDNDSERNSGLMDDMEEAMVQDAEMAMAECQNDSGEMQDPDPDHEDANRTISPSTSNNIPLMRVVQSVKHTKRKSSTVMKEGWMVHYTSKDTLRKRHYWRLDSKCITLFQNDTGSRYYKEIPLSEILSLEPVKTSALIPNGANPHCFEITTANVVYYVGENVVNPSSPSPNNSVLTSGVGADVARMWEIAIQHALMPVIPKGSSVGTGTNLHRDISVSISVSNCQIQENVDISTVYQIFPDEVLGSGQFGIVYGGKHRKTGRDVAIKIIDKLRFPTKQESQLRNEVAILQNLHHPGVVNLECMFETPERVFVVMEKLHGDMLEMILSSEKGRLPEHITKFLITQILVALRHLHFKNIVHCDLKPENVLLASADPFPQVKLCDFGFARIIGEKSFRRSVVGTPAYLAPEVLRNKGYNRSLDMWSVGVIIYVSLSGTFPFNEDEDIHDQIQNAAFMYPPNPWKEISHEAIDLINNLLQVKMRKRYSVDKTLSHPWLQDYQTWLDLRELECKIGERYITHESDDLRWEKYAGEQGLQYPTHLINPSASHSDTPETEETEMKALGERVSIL
Particulars: at 0.1 µM.

The target in assay [9] is T2, Serine/threonine-protein kinase D1 (Homo sapiens). Particulars: at 1 µM.
Assay [10] addresses T3, Serine/threonine-protein kinase D2 (Homo sapiens) (UniProt Q9BZL6).
T3 sequence (whole entry): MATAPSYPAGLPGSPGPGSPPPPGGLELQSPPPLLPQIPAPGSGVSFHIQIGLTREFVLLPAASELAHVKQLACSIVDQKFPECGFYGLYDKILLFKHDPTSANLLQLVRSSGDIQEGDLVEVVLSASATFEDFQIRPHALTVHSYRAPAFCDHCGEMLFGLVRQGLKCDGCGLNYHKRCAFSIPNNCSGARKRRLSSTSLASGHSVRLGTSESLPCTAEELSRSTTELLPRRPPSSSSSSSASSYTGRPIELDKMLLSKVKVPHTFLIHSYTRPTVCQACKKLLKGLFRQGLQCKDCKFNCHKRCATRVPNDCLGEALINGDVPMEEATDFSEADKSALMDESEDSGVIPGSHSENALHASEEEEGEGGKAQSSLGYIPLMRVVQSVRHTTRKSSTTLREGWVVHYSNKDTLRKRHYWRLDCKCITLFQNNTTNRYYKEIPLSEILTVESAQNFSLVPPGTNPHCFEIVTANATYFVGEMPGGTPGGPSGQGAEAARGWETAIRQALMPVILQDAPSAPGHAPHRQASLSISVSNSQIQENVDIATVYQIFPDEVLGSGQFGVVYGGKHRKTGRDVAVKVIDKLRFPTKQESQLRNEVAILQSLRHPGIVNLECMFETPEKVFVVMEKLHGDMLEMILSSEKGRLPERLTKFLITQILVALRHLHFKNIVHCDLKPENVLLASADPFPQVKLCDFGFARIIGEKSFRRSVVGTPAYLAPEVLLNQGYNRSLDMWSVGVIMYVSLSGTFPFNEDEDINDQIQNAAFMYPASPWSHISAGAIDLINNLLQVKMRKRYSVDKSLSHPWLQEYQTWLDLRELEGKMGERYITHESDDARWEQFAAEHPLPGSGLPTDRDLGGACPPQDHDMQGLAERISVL
Particulars: at 0.1 µM.

The target of assay [11] is T3, Serine/threonine-protein kinase D2 (Homo sapiens). Particulars: at 1 µM.
Assay [12] deals with T4, Serine/threonine-protein kinase D3 (Homo sapiens) (UniProt O94806).
T4 sequence (whole entry): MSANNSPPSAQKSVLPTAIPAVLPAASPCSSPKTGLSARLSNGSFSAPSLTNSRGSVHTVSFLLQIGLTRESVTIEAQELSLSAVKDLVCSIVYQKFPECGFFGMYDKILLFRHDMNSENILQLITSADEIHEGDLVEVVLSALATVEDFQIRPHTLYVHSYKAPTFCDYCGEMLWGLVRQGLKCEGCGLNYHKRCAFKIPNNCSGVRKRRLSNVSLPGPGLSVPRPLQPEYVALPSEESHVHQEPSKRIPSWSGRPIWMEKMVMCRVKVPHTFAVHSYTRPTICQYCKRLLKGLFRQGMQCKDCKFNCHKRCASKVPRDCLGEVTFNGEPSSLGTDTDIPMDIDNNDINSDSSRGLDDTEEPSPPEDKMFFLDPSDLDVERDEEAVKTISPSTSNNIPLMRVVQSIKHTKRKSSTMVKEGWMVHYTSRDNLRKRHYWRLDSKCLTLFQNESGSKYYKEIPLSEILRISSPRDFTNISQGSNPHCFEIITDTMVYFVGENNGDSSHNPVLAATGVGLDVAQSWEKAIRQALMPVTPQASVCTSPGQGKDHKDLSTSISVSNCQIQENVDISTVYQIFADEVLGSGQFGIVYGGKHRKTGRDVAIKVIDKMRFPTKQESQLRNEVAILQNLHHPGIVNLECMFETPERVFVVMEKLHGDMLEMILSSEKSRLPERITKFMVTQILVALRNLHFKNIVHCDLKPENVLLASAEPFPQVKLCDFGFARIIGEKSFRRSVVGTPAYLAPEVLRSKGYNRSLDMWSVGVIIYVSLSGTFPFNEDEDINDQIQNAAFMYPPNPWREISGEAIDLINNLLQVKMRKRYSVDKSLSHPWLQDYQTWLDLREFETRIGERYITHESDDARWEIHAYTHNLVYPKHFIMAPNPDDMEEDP
Particulars: at 0.1 µM.

The target of assay [13] is T4, Serine/threonine-protein kinase D3 (Homo sapiens). Particulars: at 1 µM.
Assay [14] addresses T5, cGMP-dependent protein kinase 1 (Homo sapiens) (UniProt Q13976).
T5 sequence (whole entry): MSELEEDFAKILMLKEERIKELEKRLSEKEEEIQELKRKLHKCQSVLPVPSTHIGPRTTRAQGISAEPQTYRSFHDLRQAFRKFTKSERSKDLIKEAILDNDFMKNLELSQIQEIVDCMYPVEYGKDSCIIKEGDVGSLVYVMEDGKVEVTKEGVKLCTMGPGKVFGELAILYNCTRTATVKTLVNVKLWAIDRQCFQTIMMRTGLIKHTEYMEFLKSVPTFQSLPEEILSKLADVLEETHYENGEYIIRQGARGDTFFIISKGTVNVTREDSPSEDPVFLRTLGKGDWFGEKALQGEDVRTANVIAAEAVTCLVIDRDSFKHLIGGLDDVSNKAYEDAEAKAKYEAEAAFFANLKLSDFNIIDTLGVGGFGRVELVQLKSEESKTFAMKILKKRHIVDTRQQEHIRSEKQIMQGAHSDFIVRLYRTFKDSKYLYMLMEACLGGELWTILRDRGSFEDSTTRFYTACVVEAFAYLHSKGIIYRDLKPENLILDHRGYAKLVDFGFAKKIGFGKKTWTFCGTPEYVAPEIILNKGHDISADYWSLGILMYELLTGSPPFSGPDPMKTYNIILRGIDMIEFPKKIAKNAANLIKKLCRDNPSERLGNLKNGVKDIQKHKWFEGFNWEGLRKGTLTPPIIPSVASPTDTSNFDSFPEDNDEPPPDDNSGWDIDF
Particulars: at 0.1 µM.

The target in assay [15] is T5, cGMP-dependent protein kinase 1 (Homo sapiens). Particulars: at 1 µM.
In assay [16] the target is T6, cGMP-dependent protein kinase 2 (Homo sapiens) (UniProt Q13237).
T6 sequence (whole entry): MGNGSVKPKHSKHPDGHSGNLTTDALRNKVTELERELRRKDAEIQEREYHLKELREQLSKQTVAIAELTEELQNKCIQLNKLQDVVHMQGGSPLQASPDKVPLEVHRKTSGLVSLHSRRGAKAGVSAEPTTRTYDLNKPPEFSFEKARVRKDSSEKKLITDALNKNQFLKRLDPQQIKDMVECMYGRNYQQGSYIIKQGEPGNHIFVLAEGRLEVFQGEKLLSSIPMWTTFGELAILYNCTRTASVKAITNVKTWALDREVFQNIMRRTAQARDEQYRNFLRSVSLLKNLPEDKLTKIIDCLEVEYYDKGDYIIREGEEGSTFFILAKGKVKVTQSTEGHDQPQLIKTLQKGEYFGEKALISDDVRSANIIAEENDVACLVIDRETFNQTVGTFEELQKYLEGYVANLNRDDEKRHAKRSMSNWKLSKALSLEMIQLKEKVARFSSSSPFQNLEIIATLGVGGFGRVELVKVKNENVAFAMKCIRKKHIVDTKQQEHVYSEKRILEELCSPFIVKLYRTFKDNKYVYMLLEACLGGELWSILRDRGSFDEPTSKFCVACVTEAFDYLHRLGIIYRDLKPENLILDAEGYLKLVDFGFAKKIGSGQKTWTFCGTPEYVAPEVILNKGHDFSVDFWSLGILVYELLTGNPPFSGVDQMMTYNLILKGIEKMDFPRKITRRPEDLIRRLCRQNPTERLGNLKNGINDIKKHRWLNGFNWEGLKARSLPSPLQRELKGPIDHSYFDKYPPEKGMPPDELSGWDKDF
Particulars: at 0.1 µM.

The target of assay [17] is T6, cGMP-dependent protein kinase 2 (Homo sapiens). Particulars: at 1 µM.
Assay [18] has as its target T7, cAMP-dependent protein kinase catalytic subunit PRKX (Homo sapiens) (UniProt P51817).
T7 sequence (whole entry): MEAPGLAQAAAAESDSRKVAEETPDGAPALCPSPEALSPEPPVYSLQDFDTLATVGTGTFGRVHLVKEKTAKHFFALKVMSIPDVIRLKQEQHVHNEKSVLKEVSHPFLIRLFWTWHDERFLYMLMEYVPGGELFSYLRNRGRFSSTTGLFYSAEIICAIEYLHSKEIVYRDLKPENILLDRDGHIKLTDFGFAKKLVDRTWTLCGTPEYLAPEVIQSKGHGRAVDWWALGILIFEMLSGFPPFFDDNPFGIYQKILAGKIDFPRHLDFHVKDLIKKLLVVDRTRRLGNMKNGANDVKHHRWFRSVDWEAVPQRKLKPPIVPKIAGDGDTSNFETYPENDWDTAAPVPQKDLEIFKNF
Particulars: at 0.1 µM.

The target of assay [19] is T7, cAMP-dependent protein kinase catalytic subunit PRKX (Homo sapiens). Particulars: at 1 µM.
For assay [20], the target named is Rho-associated protein kinase 1 (Homo sapiens) (UniProt Q13464). Particulars: at 0.1 µM.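 Further: values are mean percent inhibition of ROCK1.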
Rho-associated protein kinase 1 (Homo sapiens), sequence (Q13464 2-1354 limits assumed): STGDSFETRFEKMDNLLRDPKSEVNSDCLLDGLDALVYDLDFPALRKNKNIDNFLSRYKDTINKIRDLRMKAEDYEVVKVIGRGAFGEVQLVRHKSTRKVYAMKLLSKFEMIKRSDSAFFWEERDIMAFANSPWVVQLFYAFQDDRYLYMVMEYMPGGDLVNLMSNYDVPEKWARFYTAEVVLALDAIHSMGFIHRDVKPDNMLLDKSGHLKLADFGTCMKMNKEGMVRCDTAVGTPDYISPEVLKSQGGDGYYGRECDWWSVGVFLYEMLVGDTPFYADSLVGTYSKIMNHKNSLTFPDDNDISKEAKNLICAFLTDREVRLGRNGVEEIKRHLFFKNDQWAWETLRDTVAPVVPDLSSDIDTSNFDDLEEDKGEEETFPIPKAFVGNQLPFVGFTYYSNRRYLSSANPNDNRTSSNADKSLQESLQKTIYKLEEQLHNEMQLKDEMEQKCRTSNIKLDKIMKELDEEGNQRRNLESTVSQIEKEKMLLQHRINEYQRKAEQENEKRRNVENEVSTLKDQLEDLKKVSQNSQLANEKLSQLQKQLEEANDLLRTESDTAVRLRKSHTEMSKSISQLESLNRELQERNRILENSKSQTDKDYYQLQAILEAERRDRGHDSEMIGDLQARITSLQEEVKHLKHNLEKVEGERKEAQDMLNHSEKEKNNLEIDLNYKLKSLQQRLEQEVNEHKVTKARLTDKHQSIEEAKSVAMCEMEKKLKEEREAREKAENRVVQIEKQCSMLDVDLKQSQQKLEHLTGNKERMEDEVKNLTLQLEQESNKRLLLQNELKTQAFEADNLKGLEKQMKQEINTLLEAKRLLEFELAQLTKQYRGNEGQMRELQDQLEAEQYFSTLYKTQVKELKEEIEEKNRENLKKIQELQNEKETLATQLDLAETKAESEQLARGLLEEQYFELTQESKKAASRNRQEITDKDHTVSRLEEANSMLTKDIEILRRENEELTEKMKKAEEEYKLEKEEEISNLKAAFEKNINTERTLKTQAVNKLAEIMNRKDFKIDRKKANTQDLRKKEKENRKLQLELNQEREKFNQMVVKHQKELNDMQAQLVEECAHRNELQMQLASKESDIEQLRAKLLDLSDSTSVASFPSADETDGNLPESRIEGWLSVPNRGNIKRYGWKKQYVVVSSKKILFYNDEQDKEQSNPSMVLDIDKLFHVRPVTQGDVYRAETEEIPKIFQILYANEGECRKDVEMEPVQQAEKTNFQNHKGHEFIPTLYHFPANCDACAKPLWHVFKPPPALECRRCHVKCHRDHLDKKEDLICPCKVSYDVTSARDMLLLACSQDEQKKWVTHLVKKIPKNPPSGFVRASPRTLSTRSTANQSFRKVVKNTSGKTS

Protein kinase C beta type (Homo sapiens), sequence (P05771 2-671 limits assumed): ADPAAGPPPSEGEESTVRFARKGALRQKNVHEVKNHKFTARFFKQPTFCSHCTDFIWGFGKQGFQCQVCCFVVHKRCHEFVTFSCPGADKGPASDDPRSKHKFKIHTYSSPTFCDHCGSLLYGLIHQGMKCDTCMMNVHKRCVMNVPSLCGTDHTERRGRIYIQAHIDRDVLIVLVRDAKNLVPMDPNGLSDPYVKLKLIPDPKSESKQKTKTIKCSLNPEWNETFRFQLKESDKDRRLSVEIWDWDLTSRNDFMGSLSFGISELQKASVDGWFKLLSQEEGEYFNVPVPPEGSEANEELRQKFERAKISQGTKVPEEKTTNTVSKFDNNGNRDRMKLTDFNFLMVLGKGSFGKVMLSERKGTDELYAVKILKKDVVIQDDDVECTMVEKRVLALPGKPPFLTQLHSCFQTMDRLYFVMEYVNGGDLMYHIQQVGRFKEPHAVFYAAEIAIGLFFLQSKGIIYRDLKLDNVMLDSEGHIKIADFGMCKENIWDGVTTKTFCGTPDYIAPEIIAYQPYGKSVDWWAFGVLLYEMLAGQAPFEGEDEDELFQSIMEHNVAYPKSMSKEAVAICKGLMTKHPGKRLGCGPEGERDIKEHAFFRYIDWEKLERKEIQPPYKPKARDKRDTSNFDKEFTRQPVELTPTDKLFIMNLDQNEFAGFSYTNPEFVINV
Protein kinase C theta type (Homo sapiens), sequence (Q04759 whole entry, looked up): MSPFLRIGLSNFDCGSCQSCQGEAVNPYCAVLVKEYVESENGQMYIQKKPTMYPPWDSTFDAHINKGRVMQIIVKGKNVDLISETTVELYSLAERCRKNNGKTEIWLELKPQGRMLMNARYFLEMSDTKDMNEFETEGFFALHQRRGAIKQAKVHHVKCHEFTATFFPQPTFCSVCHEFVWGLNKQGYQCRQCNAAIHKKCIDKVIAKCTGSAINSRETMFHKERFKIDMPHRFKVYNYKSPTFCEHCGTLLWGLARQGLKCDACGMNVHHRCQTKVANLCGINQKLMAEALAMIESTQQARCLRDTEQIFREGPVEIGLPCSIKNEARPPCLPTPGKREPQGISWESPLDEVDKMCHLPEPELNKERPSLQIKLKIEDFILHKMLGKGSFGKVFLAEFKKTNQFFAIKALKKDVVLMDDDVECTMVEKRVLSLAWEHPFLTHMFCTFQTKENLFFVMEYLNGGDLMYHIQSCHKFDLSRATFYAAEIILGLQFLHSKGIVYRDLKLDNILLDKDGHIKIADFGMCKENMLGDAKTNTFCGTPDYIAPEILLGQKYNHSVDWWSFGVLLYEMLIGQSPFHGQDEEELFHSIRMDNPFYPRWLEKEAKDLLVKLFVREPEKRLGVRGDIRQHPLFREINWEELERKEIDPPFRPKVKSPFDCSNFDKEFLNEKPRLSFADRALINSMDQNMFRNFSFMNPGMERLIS

The inhibition is the change of the read-out against control, counted positive when it falls. Consider `CCOc1ccc2c(-c3ccnc(Nc4cccc(C(F)(F)F)c4)n3)cnn2n1`, for which the inhibition in assay [1] was found to be 2.94%; in assay [2], 1.45%; in [3], 0.72%; in assay [4], 0.84%; in assay [5], 0.7%; in [6] it was 0.45%. Further, the inhibition in [7] turned out to be 0.29%; in assay [8], 3.34%; in assay [9], 3.21%; in assay [10], 3.62%; in [11] it was 1.84%; in assay [12], 3.02%. Moreover, the inhibition was found to be 3.58% in assay [13]; 0.52% in [14]; 1.15% in assay [15]; 0.91% in [16]; 0.29% in [17]; 0.1% in [18]. Moreover, the inhibition is -0.76% in assay [19] and -1.15% in assay [20].
With `COc1cc2ncn(-c3cc(OCc4ccccc4C(F)(F)F)c(C(=O)N(C)C)s3)c2cc1OC`, the inhibition in assay [1] is 0.13%; in [2], -0.68%; in [3], -2.2%; in assay [4], 0.14%; in assay [5], -0.71%; in assay [6], 0.03%. The inhibition was 0.09% in assay [7]; 0.6% in assay [8]; 1.47% in assay [9]; 1.09% in [10]; 1.88% in assay [11]; 0.07% in assay [12]. Also, the inhibition in assay [13] is -0.01%; in assay [14], -0.43%; in [15], 0.77%; in assay [16] it was -0.41%; in assay [17] it was 0.43%; in [18], -0.01%. For the same compound, the results for the inhibition in assay [19] and in assay [20] were -0.4% and -0.15%, respectively.

The values are drawn from ChEMBL document CHEMBL1961873, “Compounds: GSK PKIS; Assays: Nanosyn kinase panel” (2012).
